Assay results taken from PubChem BioAssay (NCATS).
Where “and” joins values, the source holds several entries; their conditions need not be identical. Identical values can stand only once. Results filed as inconclusive are left out. Calls of active or inactive are those of the source. Unless noted, calls follow the shape of the dose curve; as a rule, active = well fitted curve in the direction sought with a large enough effect; inconclusive = small, poorly fitted or top-dose-only effect, or another doubt; inactive = no such curve, though single readings can be large; an effect the other way counts as inactive or inconclusive.

Tests used:
[1] = MultiTox-Fluor Cytotoxicity Assay - LYMP1-001 - Live Cells (AID 947);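 also: 0% = DMSO only and full inhibition = tetraoctylammonium bromide control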
[2] = Cell Viability - LYMP1-002 - Assay at 16 hr (AID 948);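 also: 0% = DMSO alone and full effect = 92 µM tetraoctylammonium bromide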
Summary of the method: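 Acute cytotoxicity is scored as a concentration-dependent fall in intracellular ATP in a human lymphoblastoid line (LYMP1-002) after 16 hr compound exposure at 37 C, measured by luciferase luminescence.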

[3] = Cell Viability - LYMP2-003 (AID 965);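 also: cells exposed to compounds for 24 h before reading; 0% = DMSO only and full effect = 92 µM tetraoctylammonium bromide; nearly all actives have a fitted effect of over 50% in size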
Summary of the method: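 Acute cytotoxicity is scored as a concentration-dependent drop in intracellular ATP, measured by luciferase luminescence in human lymphoblastoid cells treated for 24 hours at 37 C. AC50 values derive from Hill-equation modelling.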

[4] = Cell Viability - LYMP2-005 (AID 967);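 also: series mostly up to about 92 µM; plate controls were DMSO only for no effect and 92 µM tetraoctylammonium bromide control for full effect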
Summary of the method: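 qHTS viability screen in LYMP2-005 cells: 24 h at 37 C with compound, ATP luminescence via CellTiter-Glo, AC50 from Hill curves.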

[5] = Cell Viability - LYMP2-008 (AID 980); also: % is scaled to controls: 0 for no effect and ±100 for the full control effect; nearly all actives have a fitted effect of over 60% in size
Summary of the method: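 Measured: ATP-dependent luminescence, proportional to viable cell number, in human lymphoblastoid cells treated 24 hr with compound in complete culture medium. Values are AC50s from Hill-equation modelling of qHTS titrations.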

[6] = Cell Viability - LYMP1-002 - Assay at 24 hr (AID 993); also: % is scaled to controls: 0 for no effect and ±100 for the full control effect
Summary of the method: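 Viability was judged from intracellular ATP using a luciferase read-out, following a 24-hour compound incubation at 37 C of lymphoblastoid cells seeded at 2500 per well. Concentration-response data were fitted to the Hill equation for AC50.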

[7] = target: Bile acid receptor (Homo sapiens) (UniProt Q96RI1); assay: qHTS assay for small molecule antagonists of farnesoid X receptor signaling (AID 588526; calls by dose curve; also: % is scaled to controls: 0 for no effect and ±100 for the full control effect)
Bile acid receptor (Homo sapiens), sequence (Q96RI1 whole entry, looked up): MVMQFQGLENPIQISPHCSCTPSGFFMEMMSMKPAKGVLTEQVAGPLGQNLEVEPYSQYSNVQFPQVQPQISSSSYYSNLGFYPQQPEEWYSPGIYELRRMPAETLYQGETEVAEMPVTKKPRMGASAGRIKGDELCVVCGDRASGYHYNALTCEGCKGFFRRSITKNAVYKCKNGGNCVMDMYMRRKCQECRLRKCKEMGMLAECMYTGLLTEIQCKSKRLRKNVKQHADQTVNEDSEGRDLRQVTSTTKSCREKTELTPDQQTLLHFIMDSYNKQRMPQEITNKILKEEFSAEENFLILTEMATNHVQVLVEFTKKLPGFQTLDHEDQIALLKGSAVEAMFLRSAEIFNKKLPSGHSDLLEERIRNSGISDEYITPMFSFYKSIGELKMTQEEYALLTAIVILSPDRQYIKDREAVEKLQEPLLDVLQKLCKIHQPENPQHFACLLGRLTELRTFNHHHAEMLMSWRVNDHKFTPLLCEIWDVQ
Summary of the method: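 Concentration-response titrations were fitted to the Hill equation for half-maximal inhibition and maximal response, with data normalised to 50 uM chenodeoxycholic acid and DMSO control wells. Cells: FXR-UAS-bla HEK293T, dialyzed FBS.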

[8] = target: Glucocorticoid receptor (Homo sapiens) (UniProt P04150); assay: qHTS assay for small molecule agonists of glucocorticoid receptor signaling (AID 588532; active = well fitted curve in the direction sought with a large enough effect in the signal ratio, with a control signal flat; the % refers to the signal ratio;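 also: 100% = dexamethasone at 0.1 µM and 0% = DMSO only wells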); details: HeLa MMTV-bla, beta-lactamase ratio, agonist, 18 h; stronger effect = higher value; percent of dexamethasone control, DMSO zero
Glucocorticoid receptor (Homo sapiens), sequence (P04150 whole entry, looked up): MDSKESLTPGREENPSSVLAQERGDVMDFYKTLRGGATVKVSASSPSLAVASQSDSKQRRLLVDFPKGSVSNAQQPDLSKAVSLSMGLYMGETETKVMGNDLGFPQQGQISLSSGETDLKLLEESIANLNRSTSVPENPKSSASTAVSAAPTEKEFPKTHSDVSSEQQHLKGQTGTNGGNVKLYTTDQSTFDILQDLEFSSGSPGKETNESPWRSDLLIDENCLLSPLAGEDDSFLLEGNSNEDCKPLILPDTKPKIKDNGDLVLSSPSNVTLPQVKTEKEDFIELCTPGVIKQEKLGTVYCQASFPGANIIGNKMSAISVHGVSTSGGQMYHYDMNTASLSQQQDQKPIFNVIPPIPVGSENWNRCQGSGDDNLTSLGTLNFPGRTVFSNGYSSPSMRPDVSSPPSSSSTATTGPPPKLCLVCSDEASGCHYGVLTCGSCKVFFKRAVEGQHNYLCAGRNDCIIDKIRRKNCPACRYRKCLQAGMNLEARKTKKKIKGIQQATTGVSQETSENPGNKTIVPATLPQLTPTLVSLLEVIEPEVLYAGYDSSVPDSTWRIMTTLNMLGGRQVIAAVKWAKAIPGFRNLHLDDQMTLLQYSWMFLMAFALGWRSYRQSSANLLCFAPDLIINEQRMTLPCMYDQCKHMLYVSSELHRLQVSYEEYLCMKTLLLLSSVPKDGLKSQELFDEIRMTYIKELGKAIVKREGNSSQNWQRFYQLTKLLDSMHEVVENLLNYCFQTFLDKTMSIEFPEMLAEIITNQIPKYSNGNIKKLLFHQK
Summary of the method: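 MMTV-bla HeLa, beta-lactamase reporter; medium with 1% charcoal/dextran-stripped FBS; cpds up to 92 uM, 18 h, 37 C; CCF4 readout 460/530 nm; Hill fit → EC50, efficacy vs 0.1 uM dexamethasone = 100%.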

[9] = target: Peroxisome proliferator-activated receptor delta (Homo sapiens) (UniProt Q03181); assay: qHTS assay for small molecule agonists of peroxisome proliferator-activated receptor delta signaling (AID 588534; calls by dose curve;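 also: 0% = DMSO basal wells and 100% = positive control agonist at 10 µM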)
Peroxisome proliferator-activated receptor delta (Homo sapiens), sequence (Q03181 whole entry, looked up): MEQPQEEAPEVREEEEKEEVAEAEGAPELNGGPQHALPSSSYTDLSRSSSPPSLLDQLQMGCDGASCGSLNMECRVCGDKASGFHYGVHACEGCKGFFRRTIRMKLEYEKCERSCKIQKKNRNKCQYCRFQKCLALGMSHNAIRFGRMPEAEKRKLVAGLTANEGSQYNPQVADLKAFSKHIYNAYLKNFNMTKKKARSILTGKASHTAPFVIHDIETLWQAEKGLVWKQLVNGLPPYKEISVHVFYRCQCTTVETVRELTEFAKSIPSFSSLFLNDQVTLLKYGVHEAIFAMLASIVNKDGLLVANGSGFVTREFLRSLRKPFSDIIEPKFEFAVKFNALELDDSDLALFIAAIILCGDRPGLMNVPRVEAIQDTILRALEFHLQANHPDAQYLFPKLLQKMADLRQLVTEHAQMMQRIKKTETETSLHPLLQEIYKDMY
Summary of the method: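 EC50 and efficacy values derive from Hill fits of a concentration series in a beta-lactamase reporter cell assay. Exposure is 18 hrs at 37 C, with CCF4 fluorescence as the readout.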

[10] = target: Peroxisome proliferator-activated receptor gamma (Homo sapiens) (UniProt P37231); assay: qHTS assay for small molecule antagonists of peroxisome proliferator-activated receptor gamma signaling (AID 588537; active = well fitted inhibition curve with a large enough effect in the signal ratio, with a control signal flat, not every such curve was filed as active; the % refers to the signal ratio;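 also: reporter cells co-stimulated with 50 nM rosiglitazone agonist during compound treatment; % of control where 0% means no effect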)
Peroxisome proliferator-activated receptor gamma (Homo sapiens), sequence (P37231 whole entry, looked up): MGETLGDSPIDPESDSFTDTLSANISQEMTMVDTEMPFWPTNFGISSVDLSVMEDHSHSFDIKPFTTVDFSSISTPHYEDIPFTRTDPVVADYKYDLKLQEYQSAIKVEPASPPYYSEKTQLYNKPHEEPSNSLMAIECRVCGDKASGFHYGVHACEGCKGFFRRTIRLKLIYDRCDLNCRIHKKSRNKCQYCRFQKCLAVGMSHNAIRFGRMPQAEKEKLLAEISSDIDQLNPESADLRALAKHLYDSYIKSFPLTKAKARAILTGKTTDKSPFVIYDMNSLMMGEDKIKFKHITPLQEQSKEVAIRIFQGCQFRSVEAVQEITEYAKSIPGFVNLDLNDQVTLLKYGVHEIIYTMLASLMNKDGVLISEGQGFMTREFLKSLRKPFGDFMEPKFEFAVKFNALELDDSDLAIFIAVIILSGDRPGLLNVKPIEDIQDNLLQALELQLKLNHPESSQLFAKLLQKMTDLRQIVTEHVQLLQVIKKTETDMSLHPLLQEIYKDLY
Summary of the method: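 HEK293 cells, PPAR-gamma-UAS-bla, 3000/well. Pre-incubation 6-6.5 h, 37 C. Compound titration with rosiglitazone 50 nM final, 16 h. CCF4 dye, 2 h RT, dual-emission fluorescence.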

[11] = target: Thyroid hormone receptor beta (Homo sapiens) (UniProt P10828); assay: qHTS assay for small molecule antagonists of thyroid hormone receptor beta signaling (AID 588547; active = well fitted inhibition curve with a large enough effect in the signal ratio, with a control signal flat, not every such curve was filed as active; the % refers to the signal ratio;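 also: cells stimulated with 0.4 nM T3 agonist during compound exposure; series mostly up to about 77 µM; % is scaled to controls: 0 for no effect and ±100 for the full control effect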); details: TR-UAS-bla HEK293, beta-lactamase ratio, antagonist mode, 18 h
Thyroid hormone receptor beta (Homo sapiens), sequence (P10828 whole entry, looked up): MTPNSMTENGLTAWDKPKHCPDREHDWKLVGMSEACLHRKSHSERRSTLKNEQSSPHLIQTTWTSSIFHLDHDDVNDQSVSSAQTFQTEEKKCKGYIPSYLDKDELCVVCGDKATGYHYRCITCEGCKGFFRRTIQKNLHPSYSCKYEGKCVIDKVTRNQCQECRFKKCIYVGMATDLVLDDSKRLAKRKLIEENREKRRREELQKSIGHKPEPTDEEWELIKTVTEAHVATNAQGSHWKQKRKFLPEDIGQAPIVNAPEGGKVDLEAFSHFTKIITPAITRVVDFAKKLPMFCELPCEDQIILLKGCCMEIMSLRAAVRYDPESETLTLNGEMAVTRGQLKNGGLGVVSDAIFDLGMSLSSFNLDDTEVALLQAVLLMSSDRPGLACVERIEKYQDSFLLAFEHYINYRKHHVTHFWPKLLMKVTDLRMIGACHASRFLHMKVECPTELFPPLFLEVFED
Summary of the method: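 TR-UAS-bla GripTite HEK293 cells in 2% charcoal/dextran FBS medium were preincubated 4 h at 37 C, given compound (0.59 nM to 92 uM) plus 0.4 nM T3 (final) for 18 h, then CCF4 for 2 h at RT; Hill fit gave IC50.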

[12] = qHTS assay for small molecule activators of the p53 signaling pathway (AID 651743; active = well fitted activation curve with a large enough effect in the signal ratio, not every such curve was filed as active; the % refers to the signal ratio; also: series mostly up to about 92 µM; % of control where 0% means no effect); details: HCT-116 p53RE-bla, beta-lactamase FRET ratio, 16 h; activation: stronger effect = higher value
Summary of the method: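 Here HCT-116 cells with an integrated p53-responsive beta-lactamase gene were incubated with compounds (16 hours, 37 C) after a 5-hour plating period; beta-lactamase activity was detected as fluorescence intensity via B/G FRET substrate.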

[13] = qHTS assay for small molecule activators of the nuclear factor-kappa B (NF-kB) signaling pathway (AID 651749; active = well fitted activation curve with a large enough effect in the signal ratio; the % refers to the signal ratio; also: series mostly up to about 77 µM; % of control where 0% means no effect); details: NF-kB-bla ME-180 cells, beta-lactamase FRET ratio, 16 h; stronger effect = higher value
Summary of the method: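 Beta-lactamase reporter expression, controlled by NF-kB response elements in ME-180 cells, was quantified fluorometrically via FRET disruption; cells at 2,000/well had been incubated with 23 nL test compound for 16 hr.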

[14] = qHTS assay for small molecule disruptors of the mitochondrial membrane potential - 1 hr assay (AID 651754; calls by dose curve; also: nearly all actives have a fitted effect of over 35% in size; also: potency is read from the fitted curve at half-maximal effect)
Summary of the method: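 In this qHTS format, a 1 hr compound treatment of HepG2 cells precedes Mito-MPS staining, and membrane potential is judged from aggregate (red) against monomer (green) fluorescence intensity.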

[15] = qHTS assay for small molecule disruptors of the mitochondrial membrane potential - 5 hr assay (AID 651755; calls by dose curve; also: % is scaled to controls: 0 for no effect and ±100 for the full control effect; nearly all actives have a fitted effect of over 40% in size)
Summary of the method: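 Seed HepG2 overnight, add compound, incubate 5 hr at 37C and 5% CO2, stain 30 min with Mito-MPS, then measure monomer (490/535 nm) and aggregate (540/590 nm) fluorescence.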

[16] = qHTS assay for small molecule antagonists of peroxisome proliferator-activated receptor delta signaling (AID 588535; active = well fitted inhibition curve with a large enough effect in the signal ratio, with a control signal flat, not every such curve was filed as active; the % refers to the signal ratio;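 as to max response: cells co-treated with a PPAR-delta agonist as stimulator during compound exposure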); details: HEK293T PPARd-UAS-bla, beta-lactamase FRET ratio, 18 h; 460 nm channel
Summary of the method: (§1)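 Compounds tested in titration on PPAR-delta-UAS-bla HEK293T cells grown in charcoal/dextran-stripped serum (2%); beta-lactamase activity read via CCF4 emission at 460 and 530 nm.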

[17] = target: Peroxisome proliferator-activated receptor delta (Homo sapiens) (UniProt Q03181); assay: as above
Summary of the method: as §1

[18] = target: Estrogen receptor (Homo sapiens) (UniProt P03372); assay: qHTS assay for small molecule antagonists of estrogen receptor alpha signaling (AID 588513; active = well fitted curve in the direction sought with a large enough effect in the signal ratio, with a control signal flat, not every such curve was filed as active; the % refers to the signal ratio; also: % is scaled to controls: 0 for no effect and ±100 for the full control effect)
Estrogen receptor (Homo sapiens), sequence (P03372 whole entry, looked up): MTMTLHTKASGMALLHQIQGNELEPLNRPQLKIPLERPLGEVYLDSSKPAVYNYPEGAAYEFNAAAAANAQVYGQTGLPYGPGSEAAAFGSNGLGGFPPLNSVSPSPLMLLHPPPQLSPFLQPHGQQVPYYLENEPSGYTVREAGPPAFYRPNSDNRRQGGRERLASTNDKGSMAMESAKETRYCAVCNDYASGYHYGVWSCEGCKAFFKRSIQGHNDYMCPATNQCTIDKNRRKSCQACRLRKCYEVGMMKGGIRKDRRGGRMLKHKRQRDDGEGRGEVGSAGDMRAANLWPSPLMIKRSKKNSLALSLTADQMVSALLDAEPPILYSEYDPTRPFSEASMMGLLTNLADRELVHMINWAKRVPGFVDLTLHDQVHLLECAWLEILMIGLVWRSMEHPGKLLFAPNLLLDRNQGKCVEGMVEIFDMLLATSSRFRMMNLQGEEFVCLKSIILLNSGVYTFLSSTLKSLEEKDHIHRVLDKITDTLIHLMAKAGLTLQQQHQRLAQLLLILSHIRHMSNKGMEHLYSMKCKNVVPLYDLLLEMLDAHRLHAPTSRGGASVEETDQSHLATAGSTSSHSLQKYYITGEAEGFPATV
Summary of the method: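 Cells were plated at 5000/well and incubated 4 h at 37 C. Compounds were added as 1:2 dilution series, duplicates. 17-beta-estradiol (0.5nM final) was added for 18 h before CCF4 detection.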

[19] = qHTS assay for small molecule agonists of the antioxidant response element (ARE) signaling pathway (AID 651741; active = well fitted activation curve with a large enough effect in the signal ratio; the % refers to the signal ratio; also: potency is read from the fitted curve at half-maximal effect; as to activation: % of control where 0% means no effect)
Summary of the method: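 Beta-lactamase reporter expression driven by the antioxidant response element in HepG2 cells was detected by fluorescence with LiveBLAzer B/G FRET substrate (2 h, room temperature) following 16 h compound treatment at 37 C.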

[20] = target: Glucocorticoid receptor (Homo sapiens) (UniProt P04150); assay: qHTS assay for small molecule antagonists of glucocorticoid receptor signaling (AID 588533; active = well fitted inhibition curve with a large enough effect in the signal ratio, with a control signal flat, not every such curve was filed as active; the % refers to the signal ratio)
Summary of the method: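 Antagonist-mode qHTS: compound titrations added to GRE-bla HeLa cells, then dexamethasone 2 nM final; 18 h, 37 C. CCF4 FRET fluorescence normalized to dexamethasone and DMSO; IC50 from Hill fit.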

Cc1cc(Cl)ccc1O
inactive: outcome [1] | outcome [2] | Potency [3] | Potency [4] | Potency [5] | Potency [6] | outcome [7] | activation [8] 0.519% | outcome [9] | Potency [10] | activity change % (negative = inhibition) [11] -9.26% | activation [12] -0.272% | activation [13] 0.374% | Potency [14] | Potency [15]

CCOS(C)(=O)=O
inactive: outcome [1] | outcome [2] | Potency [3] | Potency [4] | Potency [5] | Potency [6] | outcome [7] | outcome [9] | outcome [17] | activity change % (negative = inhibition) [11] -1.09% | activation [13] 0.8% | Potency [14] | Potency [15]
-10.7%: max response [16]

ClC=CCl
inactive: outcome [1] | outcome [2] | Potency [3] | Potency [5] | Potency [6] | Potency [18] | activation [8] -2.58% | outcome [17] | Potency [19] | activation [12] -3.46% | activation [13] 0.173% | Potency [14] | Potency [15]
12.6%: max response [16]

BrC(Br)Br
inactive: Potency [3] | Potency [4] | Potency [5] | Potency [6] | outcome [7] | activation [8] -1.59% | outcome [20] | activation [13] 0.744% | Potency [14] | Potency [15]

Oc1cc(Cl)cc(Cl)c1
inactive: outcome [2] | Potency [3] | Potency [5] | Potency [18] | activation [8] 6.41% | outcome [20] | outcome [9] | Potency [10] | activity change % (negative = inhibition) [11] 11.4% | activation [12] 1.86% | activation [13] 0.715%
active: Potency [14] 42.2 µM

Nc1c(Cl)cc([N+](=O)[O-])cc1Cl
inactive: outcome [1] | outcome [2] | Potency [3] | Potency [4] | Potency [6] | Potency [18] | outcome [7] | activation [8] -0.898% | outcome [20] | outcome [9] | Potency [10] | activity change % (negative = inhibition) [11] 16.2% and 3.97% | activation [13] 0.598% and -4.6%
active: Potency [14] 29.8 µM
8.87% and 11.4%: max response [16]

C=CCBr
inactive: outcome [1] | outcome [2] | Potency [4] | Potency [5] | Potency [6] | Potency [18] | outcome [7] | activation [8] 0.974% | activity change % (negative = inhibition) [11] -19.2% | Potency [19] | activation [12] -2.4% | Potency [14]

O=C(O)C(Cl)(Cl)Br
active: Potency [19] 42.2 µM
inactive: outcome [1] | Potency [3] | Potency [5] | outcome [7] | activation [8] -2.11% | outcome [20] | outcome [9] | Potency [10] | activity change % (negative = inhibition) [11] -3.52% | activation [12] -0.303% | Potency [15]

C=CCCC#N
inactive: outcome [1] | outcome [2] | Potency [3] | Potency [5] | Potency [6] | Potency [18] | outcome [7] | activation [8] -1.36% | outcome [9] | activity change % (negative = inhibition) [11] 9.59% | activation [12] -2.14% | activation [13] 0.189% | Potency [15]

CCCCCOC(=O)c1ccccc1C(=O)OCCCCC
inactive: outcome [1] | outcome [2] | Potency [3] | Potency [5] | Potency [6] | Potency [18] | activation [8] 5.29% and -3.67% | outcome [20] | Potency [10] | activity change % (negative = inhibition) [11] 15.4% and 2.77% | Potency [19] | activation [12] -1% and 1.8% | activation [13] 1.01% and -1.21% | Potency [15]

ClCc1ccccc1
inactive: outcome [1] | Potency [3] | Potency [5] | Potency [6] | Potency [18] | outcome [9] | outcome [17] | activity change % (negative = inhibition) [11] 2.64% | Potency [19] | activation [12] -2.55% | activation [13] -0.661%
-22.1%: max response [16]
